# Measured values as given in PubChem BioAssay (EPA / NIEHS).
# Some structures have more than one record in an assay (separate samples or runs), and their calls can disagree. Activity calls are given as the source filed them. How the source made its calls: active means hit-call score of the fitted dose curve at least 0.9, where 1 is the maximum; inactive means score below 0.9.
# Read-out: Interleukin-1 alpha (IL1a), IL1A (gene 3552)
# Test: BSK_BE3C_IL1a: BioMAP Diversity Plus: BE3C Assay for Interleukin-1 alpha (IL1a) Biomarker Activity (AID 2283016)
# Details: primary human bronchial epithelial cells; actives raise or lower the signal
# Outline: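 Signal from IL-1a ELISA, taken 24 h after chemical dosing of human bronchial epithelial cells, is compared with DMSO as baseline using bidirectional curve fitting.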
SMILES,outcome,AC50
OCC(O)CC(F)(F)C(F)(F)C(F)(F)C(F)(F)C(F)(F)C(F)(F)C(F)(F)C(F)(F)F (centres undefined),inactive,–
C=CC(=O)OCC(F)(F)C(F)(F)C(F)(F)C(F)(F)C(F)(F)C(F)(F)C(F)(F)C(F)F,inactive,–
NS(=O)(=O)C(F)(F)C(F)(F)C(F)(F)C(F)(F)C(F)(F)C(F)(F)F,inactive,31.6 µM (active)
NC(=O)C(F)(F)C(F)(F)C(F)(F)C(F)F,inactive,–
O=S(=O)(OCC(F)(F)F)C(F)(F)C(F)(F)C(F)(F)C(F)(F)F,inactive,–
C[C@]12CC[C@H]3C(=CCc4cc(O)ccc43)[C@@H]1CCC2=O,inactive,–
CO[Si](C)(CCC(F)(F)C(F)(F)C(F)(F)C(F)(F)C(F)(F)C(F)(F)F)OC,inactive,–
NCC(F)(F)C(F)(F)C(F)(F)C(F)(F)C(F)(F)C(F)(F)F,inactive,–
CNS(=O)(=O)C(F)(F)C(F)(F)C(F)(F)C(F)(F)C(F)(F)C(F)(F)C(F)(F)C(F)(F)F,inactive,–
NC(=O)C(F)(F)C(F)(F)C(F)(F)C(F)(F)C(N)=O,inactive,–
Cc1ccc(O)c(-n2nc3ccccc3n2)c1,inactive,–
O=C=Nc1cccc2c(N=C=O)cccc12,inactive,–
CCN(CC)c1ccc(C=O)cc1,inactive,–
O=C(O)CCC(F)(F)C(F)(F)C(F)(F)F,inactive,–

# Read-out: Monocyte Chemoattractant Protein-1 (MCP1), CCL2 (gene 6347)
# Test: BSK_3C_MCP1: BioMAP Diversity Plus: 3C Assay for Monocyte Chemoattractant Protein-1 (MCP1) Biomarker Activity (AID 2283017)
# Details: primary human endothelial cells (HUVEC); actives raise or lower the signal
# Outline: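 Primary human umbilical vein endothelial cells (3C system) were exposed to test chemical for 24 h, after which MCP-1 was quantified by ELISA. Activity was fitted bidirectionally against DMSO as negative control and baseline.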
row,SMILES,outcome
1,OCC(O)CC(F)(F)C(F)(F)C(F)(F)C(F)(F)C(F)(F)C(F)(F)C(F)(F)C(F)(F)F (centres undefined),inactive
2,C=CC(=O)OCC(F)(F)C(F)(F)C(F)(F)C(F)(F)C(F)(F)C(F)(F)C(F)(F)C(F)F,inactive
3,NS(=O)(=O)C(F)(F)C(F)(F)C(F)(F)C(F)(F)C(F)(F)C(F)(F)F,inactive
4,NC(=O)C(F)(F)C(F)(F)C(F)(F)C(F)F,inactive
5,O=S(=O)(OCC(F)(F)F)C(F)(F)C(F)(F)C(F)(F)C(F)(F)F,inactive
6,C[C@]12CC[C@H]3C(=CCc4cc(O)ccc43)[C@@H]1CCC2=O,inactive
7,CO[Si](C)(CCC(F)(F)C(F)(F)C(F)(F)C(F)(F)C(F)(F)C(F)(F)F)OC,inactive
8,NCC(F)(F)C(F)(F)C(F)(F)C(F)(F)C(F)(F)C(F)(F)F,inactive
9,CNS(=O)(=O)C(F)(F)C(F)(F)C(F)(F)C(F)(F)C(F)(F)C(F)(F)C(F)(F)C(F)(F)F,inactive
10,NC(=O)C(F)(F)C(F)(F)C(F)(F)C(F)(F)C(N)=O,inactive
11,Cc1ccc(O)c(-n2nc3ccccc3n2)c1,inactive
12,O=C=Nc1cccc2c(N=C=O)cccc12,inactive
13,CCN(CC)c1ccc(C=O)cc1,inactive
14,O=C(O)CCC(F)(F)C(F)(F)C(F)(F)F,inactive
